Assay outcomes deposited in PubChem BioAssay by National Center for Advancing Translational Sciences (NCATS).
In the library only some 21% were active in any assay of this set; here they are far more common.
Pf growth 48h = Primary qHTS for delayed death inhibitors of the malarial parasite plastid, 48 hour incubation; Potency, µM (highest dose often 28.7 µM), inactives show top-dose activity change, negative = inhibition, actives largely listed as inhibitors; P. falciparum luciferase growth in erythrocytes, 48 h; AID 504832, 2011; actives 5.9% (n = 310,000); active means well fitted inhibition curve with a large enough effect; inconclusive means small, poorly fitted or top-dose-only effect, or another doubt; inactive means no such curve, though single readings can be large or run the other way; further: potency means the concentration at half of the fitted maximal effect; on the % scale 0 is the no-effect control and ±100 the full control effect
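Luciferase-expressing parasites in RBCs, 2% Hct / 0.1% parasitemia final; RPMI 1640 + 0.5% Albumax; 37 C, 5% CO2, one generation; luminescence read-out, lower signal = inhibition.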
NS1 function inh = qHTS Assay for Inhibitors of Influenza NS1 Protein Function | Potency, µM (series often up to 46.1 µM), for inactives: top-dose activity, positive = more growth | actives 0.4% (n = 270,000) | AID 2326, 2010; further: potency means the concentration at half of the fitted maximal effect; actives are rising curves; nearly all actives have a fitted effect of over 50% in size
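S. cerevisiae expressing influenza A NS1, grown in glucose, washed, then diluted 1:100 into pH 6.0 -URA galactose medium with 23 nl compound. Growth recovery read as OD600; NS1-free strain serves as control.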
Cycloheximide cs = Cycloheximide Counterscreen for Small Molecule Inhibitors of Shiga Toxin. cell reporter, cycloheximide protein synthesis inhibition counterscreen. max response, %. actives 12% (n = 300,000); in the data active means max response mostly above about 13%, no sharp cut-off; inactive means mostly below about 14%; further: read at 38.3 µM for the half of the compounds with a filed dose; 0% is about no effect
Shiga inhibitor = A qHTS for Small Molecule Inhibitors of Shiga Toxin; Vero cells, Shiga toxin protein synthesis inhibition reporter; inhibition, % at 38.7 µM; actives 9.2% (n = 290,000); in the data active means inhibition mostly above about 28%, no sharp cut-off; inactive means mostly below about 43%; further: 0% is about no effect
SARS PLpro yeast = qHTS of Yeast-based Assay for SARS-CoV PLP; S. cerevisiae expressing SARS-CoV PLpro, growth rescue; actives 0.19% (n = 330,000); Potency, µM (titrated, usually from 32.9 µM), for inactives: at the highest dose activity, positive = growth rescue, most hits filed as activators; AID 485353, 2010; further: potency means the concentration at half of the fitted maximal effect; 0% is about no effect; nearly all actives have a fitted effect of over 55% in size
Pf growth 96h = Primary qHTS for delayed death inhibitors of the malarial parasite plastid, 96 hour incubation | Potency, µM (doses to about 28.7 µM), for the others: at the top dose activity change, negative = inhibition, hits mostly inhibitors | actives 6.9% (n = 320,000) | AID 504834, 2011 | P. falciparum luciferase reporter growth, 96 h; active means well fitted inhibition curve with a large enough effect; inconclusive means small, poorly fitted or top-dose-only effect, or another doubt; inactive means no such curve, though single readings can be large or run the other way; further: potency means the concentration at half of the fitted maximal effect; on the % scale 0 is the no-effect control and ±100 the full control effect
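P. falciparum expressing integrated firefly luciferase grown in erythrocytes (2% hematocrit, 0.05% parasitemia final) with compounds for 96 hours at 37 C, 5% CO2. Growth inhibition read as loss of luminescence after adding luciferase detection reagent.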
* hit, by the source's call; i = inactive; ? = inconclusive; nt = no result shown; [ ] = remark or other dose. Unless noted, the call rests on the fitted dose curve.

SMILES	Pf growth 48h	NS1 function inh	Cycloheximide cs	Shiga inhibitor	SARS PLpro yeast	Pf growth 96h
COC(=O)c1cc(C)sc1NC(=O)CN1CCN(C(=O)C2CCCO2)CC1 (stereo not drawn)	22.8%	-7.8%	-9.8	-26.0	3.3%	21.5%
C/C(=N/NC(=O)c1cccs1)c1ccc(NC(=O)COc2ccc(Cl)cc2)cc1	0.0%	2.5%	36.3*	79.3*	17.2%	2.2%[5.75 µM]
COc1ccccc1CN(C)C(=O)C(NC(=O)Cc1cccc2ccccc12)C(C)C (stereo not drawn)	?	-8.5%	-1.4	-7.5	-0.2%	?
Cc1ccc(S(=O)(=O)n2ccc(-c3ccc(OCc4c(F)cccc4Cl)cc3)n2)cc1	9.28µM*	2.9%	1.4	3.6	8.6%	-109.5%
Cc1cccc(NC(=O)c2c(C)nc3ccccn23)c1	95.0%	-5.9%	28.7*	79.9*	-2.8%	-17.3%
CCOc1ccc(CNC(=O)Cn2c(=O)c3cccn3c3ccccc32)cc1	13.3%	11.0%	-6.2	-7.1	-1.7%	?
COc1ccc(C2=Nn3c(nnc3-c3ccccc3F)SC2)cc1OCC1CC1	nt	nt	nt	nt	-4.5%	nt
CCC(C)(C)n1nnnc1CN1CCc2ccccc21	0.0%	9.9%	0.8	2.9	1.1%	nt
Clc1ccccc1-c1nnc2sc(CCc3ccccc3)nn12	13.1µM*	-86.7%	6.5	28.5	?	nt
N#C/C(=C\c1c(N2CCN(c3ccccc3)CC2)nc2ccccn2c1=O)S(=O)(=O)c1ccccc1	-5.1%	-2.9%	-4.5	-8.6	-10.5%	?
Cn1ncc(N)c1C(=O)Nc1cccc(C(F)(F)F)c1	17.4%	1.1%	3.4	13.9	0.0%	?
CC(C)C(=O)Nc1cccc(NC(=S)NC(=O)c2ccccc2Cl)c1	1.5%	-11.1%	25.0*	13.7	2.9%	9.4%
CCOC(=O)c1ccccc1NC(=O)CSc1nc2ccccc2c(=O)n1CCCN1CCOCC1	nt	nt	nt	nt	10.4%	nt
COc1ccc(S(=O)(=O)N2CCCCC2)cc1NC(=O)c1ccc(C)cc1	19.8%	nt	nt	nt	1.0%	44.3%
Cc1c(O[C@@H]2O[C@H](CO)[C@@H](O)[C@H](O)[C@H]2O)ccc2c1oc(=O)c1ccccc12	-11.3%[0.00184 µM]	6.2%	15.3*	47.9	9.1%	-13.5%
Cc1nn(C)cc1C(=O)Nc1cc(Oc2ccc(Cl)cc2)cc([N+](=O)[O-])c1	?	-3.5%	-3.3	-15.2	-3.7%	nt
O=C(COC(=O)C(Cc1ccccc1)NC(=O)c1ccccc1)c1ccccc1 (stereo not drawn)	-2.8%	13.1%	24.0*	37.0*	16.5%	41.2%
Cc1ccc(NS(=O)(=O)c2cc(C(=O)N(C)C3CCN(C)CC3)ccc2Cl)cc1Cl	nt	nt	nt	nt	4.6%	nt
c1cn(-c2ncnc3sc4c(c23)CCCC4)cn1	-4.8%	-12.7%	-4.4	-4.7	-2.9%	0.165µM*
CCCCCCC(=O)Nc1ccc(Br)cn1	142.8%	-23.8%	30.2*	50.3*	-0.9%	3.3%
CN(C(=O)c1ccno1)c1nnc(-c2ccccn2)s1	37.1%	-31.3%	2.7	21.5	-2.2%	nt
CCC(C)NC(=O)CSc1nnc(-c2cc(OC)c(OC)c(OC)c2)c(-c2cc(OC)c(OC)c(OC)c2)n1 (stereo not drawn)	10.4µM*	-0.2%	1.7	26.6	-0.9%	13.6%
O=C(C1=C[C@@H](c2coc3ccccc3c2=O)C[C@@H](OCc2ccc(CO)cc2)O1)N1CCN(Cc2ccccc2)CC1	?	-9.7%	-2.3	18.4	-2.7%	?
COC(=O)c1ccccc1NC(=O)Nc1ccc2c(c1)OCO2	nt	-1.0%	16.4*	61.3	11.3%	103.7%
